SMILES strings stand for the structures. About 83,000 compounds went through this panel and 20% of them were active in at least one assay; those are over-represented in the sample as a whole.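 Method: cells in 96-well plates; compound added at one concentration; 48 h incubation; percent growth measured; values under 10 scored active.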 A number with no mark means an inactive call. The source made the active and inactive calls.

Among the test systems are HCT-15 colon; HT29 colon; SNB-75 CNS; SNB-19 CNS; U251 CNS; PC-3 prostate; SK-MEL-5 melanoma; UACC-62 melanoma; LOX IMVI melanoma; SK-MEL-28 melanoma; SK-MEL-2 melanoma; EKVX NSCLC; SN12C renal; UO-31 renal; TK-10 renal; ACHN renal; CAKI-1 renal; A498 renal; CCRF-CEM leukemia; MOLT-4 leukemia.
What all share (test): NCI-60 one-dose screen, 48 h (100 = growth as untreated, 0 = no growth, -100 = all killed)
Common to all, as to conditions: 10 µM unless noted

Consider `CN(C)CCCNC(=O)c1cncnc1Nc1ccc2c(ccn2Cc2cccc(F)c2)c1`, for which the growth with HCT-15 colon is 63.2%; in the test on HT29 colon, 39.1%; in the test with SNB-75 CNS, 78%; in the test with SNB-19 CNS, 92.5%; in the test with U251 CNS, 68.9%; with PC-3 prostate it was 86%. In addition, the growth is 91.4% in the test on SK-MEL-5 melanoma; 100% with UACC-62 melanoma; 76.7% in the test with LOX IMVI melanoma; 89.6% in the test with SK-MEL-28 melanoma; 107% in the test on SK-MEL-2 melanoma; 96.6% in the test on EKVX NSCLC. The growth in the test on SN12C renal was 84.9%; in the test on UO-31 renal it was 71.5%; in the test on TK-10 renal it was 103%; in the test on ACHN renal it was 102%; in the test on CAKI-1 renal it was 83.7%; in the test on A498 renal, 32.7%. The growth is 67% in the test with CCRF-CEM leukemia and 72% in the test with MOLT-4 leukemia.

Take `COc1ccc2cc(-c3nc4ccc(C)cn4c3NCc3ccco3)c(=O)[nH]c2c1`: the growth is 75.8% in the test on HCT-15 colon; 79.9% in the test on HT29 colon; 56% with SNB-75 CNS; 34.6% in the test on SNB-19 CNS; 75.1% in the test with U251 CNS; 46.1% with PC-3 prostate. Further, the growth is 56.9% in the test with SK-MEL-5 melanoma; 46% in the test on UACC-62 melanoma; 75.8% in the test on LOX IMVI melanoma; 81.8% in the test with SK-MEL-28 melanoma; 105% in the test with SK-MEL-2 melanoma; 55.9% in the test with EKVX NSCLC. Also, the growth with SN12C renal was 76.1%; in the test with UO-31 renal, 47.8%; in the test with TK-10 renal it was 71%; in the test with ACHN renal it was 45.4%; in the test with CAKI-1 renal, 50.8%; in the test with A498 renal it was 43.8%. The results for the growth in the test on CCRF-CEM leukemia and in the test on MOLT-4 leukemia were 62.3% and 52.7%, respectively.

Regarding `COc1cc2c(c(OC)c1OC)CCC(c1cccc(C(=O)Nc3ccc(Br)cc3)c1)O2` (stereo not given), the growth was 61% with HCT-15 colon; 65.7% with HT29 colon; 61.8% with SNB-75 CNS; 65.8% in the test with SNB-19 CNS; 75.5% in the test with U251 CNS; 39.4% in the test with PC-3 prostate. In addition, the growth was 55% with SK-MEL-5 melanoma; 53% in the test with UACC-62 melanoma; 65.2% in the test on LOX IMVI melanoma; 76.9% with SK-MEL-28 melanoma; 46.4% in the test with SK-MEL-2 melanoma; 60.5% in the test on EKVX NSCLC. Besides, the growth with SN12C renal is 47.1%; in the test on UO-31 renal it was 39.7%; in the test with TK-10 renal it was 77.4%; in the test on ACHN renal, 67.9%; with CAKI-1 renal it was 73.6%; with A498 renal it was -3.18% (active). The growth in the test with CCRF-CEM leukemia was 53.3%; in the test with MOLT-4 leukemia, 25.1%.

As for `Cc1c2ncccc2nc2[nH]c3ccc(OCCN(C)C)cc3c12`, the growth in the test with HCT-15 colon is 15.7%; with HT29 colon, 5.4% (active); in the test with SNB-75 CNS it was 63%; in the test on SNB-19 CNS, 15.3%; in the test with U251 CNS it was 20.3%; with PC-3 prostate it was 12.1%. Further, the growth in the test with SK-MEL-5 melanoma is 47%; in the test with UACC-62 melanoma, 35.2%; in the test with LOX IMVI melanoma, 18%; in the test with SK-MEL-28 melanoma, 78.5%; in the test with SK-MEL-2 melanoma, 33.7%; in the test with EKVX NSCLC, 49.2%. Also, the growth is 13.9% in the test on SN12C renal; 19.1% in the test with UO-31 renal; 31% in the test on TK-10 renal; 10.6% in the test with ACHN renal; 63.3% with CAKI-1 renal; 79.9% in the test with A498 renal. In addition, the growth in the test on CCRF-CEM leukemia was 6.43% (active); with MOLT-4 leukemia, 9.61% (active).

For `COc1cc(/C=C/C(=O)c2cc(OC)c(OC)c(OC)c2)ccc1Oc1nc2c(c(=O)n(C)c(=O)n2C)n1C`, the growth was 0.728% (active) in the test with HCT-15 colon; -51.1% (active) in the test with HT29 colon; 31% in the test on SNB-75 CNS; 18.7% in the test on SNB-19 CNS; -81.9% (active) in the test on U251 CNS; 7.57% (active) with PC-3 prostate. Also, the growth with SK-MEL-5 melanoma is 28.9%; in the test with UACC-62 melanoma it was -74.1% (active); in the test on LOX IMVI melanoma it was -81.1% (active); in the test on SK-MEL-28 melanoma, -45.3% (active); with SK-MEL-2 melanoma, 76.3%; in the test with EKVX NSCLC it was 1.98% (active). Moreover, the growth in the test on SN12C renal was 11.6%; in the test with UO-31 renal it was -92.1% (active); with TK-10 renal, -8.16% (active); in the test with ACHN renal, -21.9% (active); in the test on CAKI-1 renal it was -47.2% (active); in the test with A498 renal it was 29.4%. For the same molecule, the growth in the test with CCRF-CEM leukemia was 5.81% (active); in the test on MOLT-4 leukemia it was 2.13% (active).

In the case of `CC(=O)N1N=C(c2ccc(Nc3nc(Nc4ccc(F)cc4)nc(Nc4ccc(F)cc4)n3)cc2)CC1c1ccc(N(C)C)cc1` (stereo not given), the growth in the test with HCT-15 colon was 46.9%; in the test with HT29 colon, 50.7%; with SNB-75 CNS, 62.7%; in the test with SNB-19 CNS, 66.2%; with U251 CNS, 49.8%; with PC-3 prostate, 32.8%. In addition, the growth in the test on SK-MEL-5 melanoma was 29.3%; in the test with UACC-62 melanoma it was 57%; with LOX IMVI melanoma it was 52.5%; with SK-MEL-28 melanoma it was 64.2%; with SK-MEL-2 melanoma, 40.3%; in the test on EKVX NSCLC, 47.5%. Further, the growth is 100% in the test on SN12C renal; 34% in the test on UO-31 renal; 72.9% in the test with TK-10 renal; 58.7% in the test on ACHN renal; 59.3% in the test on CAKI-1 renal; 63.5% in the test on A498 renal. Moreover, the results for the growth in the test with CCRF-CEM leukemia and with MOLT-4 leukemia were -2.06% (active) and 14.2%, respectively.

On to `CCOc1ncc([N+](=O)[O-])c(OCC)n1`, for which the growth was 104% in the test with HCT-15 colon; 121% with HT29 colon; 97% in the test with SNB-75 CNS; 104% in the test on SNB-19 CNS; 109% with U251 CNS; 88.1% with PC-3 prostate. Moreover, the growth with SK-MEL-5 melanoma was 99.9%; in the test on UACC-62 melanoma, 95.9%; in the test with LOX IMVI melanoma, 101%; in the test on SK-MEL-28 melanoma, 105%; in the test with SK-MEL-2 melanoma it was 103%; in the test on EKVX NSCLC, 122%. Further, the growth with SN12C renal is 91.8%; in the test on UO-31 renal, 106%; in the test with TK-10 renal, 115%; in the test with ACHN renal, 106%; with CAKI-1 renal, 116%; in the test with A498 renal, 111%. Besides, the growth is 101% with CCRF-CEM leukemia and 90.9% in the test with MOLT-4 leukemia.

As for `COc1ccc(-c2nc3ccc(C)cc3c3c2c(=O)n(C)c(=O)n3C)cc1OC`, the growth is 108% in the test on HCT-15 colon; 108% in the test with HT29 colon; 92.9% in the test on SNB-75 CNS; 98.7% with SNB-19 CNS; 96.9% in the test on U251 CNS; 97.5% in the test on PC-3 prostate. Besides, the growth in the test on SK-MEL-5 melanoma is 103%; in the test on UACC-62 melanoma it was 89.5%; in the test on LOX IMVI melanoma it was 95.6%; in the test with SK-MEL-28 melanoma, 112%; with SK-MEL-2 melanoma, 123%; with EKVX NSCLC it was 102%. Further, the growth is 98% in the test on SN12C renal; 106% in the test on UO-31 renal; 106% in the test on TK-10 renal; 97.7% in the test with ACHN renal; 88.4% with CAKI-1 renal; 94% with A498 renal. Moreover, the growth is 92.3% in the test with CCRF-CEM leukemia and 101% in the test on MOLT-4 leukemia.

Values taken from PubChem BioAssay (NCI).
